Source: paper PMC11062922 (Nature Chemical Biology, 2023)
Like-named read-outs stand apart in the source and are kept apart here.

Tested on: FLT4
Conditions: read-out: apparent Kd, n = 1

For Lestaurtinib, which potency estimated from few doses (compound concentrations:100 nM and 1000 nM (sheet 'Lestaurtinib' of Supplementary Table 1),run:Lestaurtinib_02364_R3,Plate:MR002) is on record?
The potency estimated from few doses was 199 nM.

And the potency estimated from few doses (compound concentrations:100 nM and 1000 nM (sheet 'Lestaurtinib' of Supplementary Table 1),run:Lestaurtinib_02367_R2,Plate:MR003)?
The potency estimated from few doses was 462 nM.

And the potency estimated from few doses (compound concentrations:100 nM and 1000 nM (sheet 'Lestaurtinib' of Supplementary Table 1),run:Lestaurtinib_02367_R3,Plate:MR003)?
The potency estimated from few doses was 74.5 nM.

What about the potency estimated from few doses (compound concentrations:100 nM and 1000 nM (sheet 'Lestaurtinib' of Supplementary Table 1),run:Lestaurtinib_02381_R1,Plate:MR004) of the same substance?
Its potency estimated from few doses is 202 nM.

What about the potency estimated from few doses (compound concentrations:100 nM and 1000 nM (sheet 'Lestaurtinib' of Supplementary Table 1),run:Lestaurtinib_02381_R2,Plate:MR004) of the same substance?
Its potency estimated from few doses is 158 nM.

And the potency estimated from few doses (compound concentrations:100 nM and 1000 nM (sheet 'Lestaurtinib' of Supplementary Table 1),run:Lestaurtinib_02407_R2,Plate:MR005)?
Its potency estimated from few doses is 157 nM.

What about the potency estimated from few doses (compound concentrations:100 nM and 1000 nM (sheet 'Lestaurtinib' of Supplementary Table 1),run:Lestaurtinib_02422_R1,Plate:MR006) of the same substance?
The potency estimated from few doses was 289 nM.

What about the potency estimated from few doses (compound concentrations:100 nM and 1000 nM (sheet 'Lestaurtinib' of Supplementary Table 1),run:Lestaurtinib_02422_R2,Plate:MR006) of the same substance?
Its potency estimated from few doses is 26 nM.

What about the potency estimated from few doses (compound concentrations:100 nM and 1000 nM (sheet 'Lestaurtinib' of Supplementary Table 1),run:Lestaurtinib_02437_R1,Plate:MR007) of the same substance?
The potency estimated from few doses was 520 nM.

What about the potency estimated from few doses (compound concentrations:100 nM and 1000 nM (sheet 'Lestaurtinib' of Supplementary Table 1),run:Lestaurtinib_02437_R2,Plate:MR007) of the same substance?
The potency estimated from few doses was 1240 nM.

And the potency estimated from few doses (compound concentrations:100 nM and 1000 nM (sheet 'Lestaurtinib' of Supplementary Table 1),run:Lestaurtinib_02438_R1,Plate:MR008)?
Its potency estimated from few doses is 25.6 nM.

And the potency estimated from few doses (compound concentrations:100 nM and 1000 nM (sheet 'Lestaurtinib' of Supplementary Table 1),run:Lestaurtinib_02443_R3,Plate:MR009)?
The potency estimated from few doses was 154 nM.

What about the potency estimated from few doses (compound concentrations:100 nM and 1000 nM (sheet 'Lestaurtinib' of Supplementary Table 1),run:Lestaurtinib_02473_R1,Plate:MR010) of the same substance?
Its potency estimated from few doses is 310 nM.

And the potency estimated from few doses (compound concentrations:100 nM and 1000 nM (sheet 'Lestaurtinib' of Supplementary Table 1),run:Lestaurtinib_02473_R2,Plate:MR010)?
The potency estimated from few doses was 316 nM.

And the potency estimated from few doses (compound concentrations:100 nM and 1000 nM (sheet 'Lestaurtinib' of Supplementary Table 1),run:Lestaurtinib_02482_R3,Plate:MR011)?
Its potency estimated from few doses is 229 nM.

And the potency estimated from few doses (compound concentrations:100 nM and 1000 nM (sheet 'Lestaurtinib' of Supplementary Table 1),run:Lestaurtinib_02487_R2,Plate:MR012)?
Its potency estimated from few doses is 131 nM.

And the potency estimated from few doses (compound concentrations:100 nM and 1000 nM (sheet 'Lestaurtinib' of Supplementary Table 1),run:Lestaurtinib_02566_R1,Plate:MR014)?
The potency estimated from few doses was 1590 nM.

What about the potency estimated from few doses (compound concentrations:100 nM and 1000 nM (sheet 'Lestaurtinib' of Supplementary Table 1),run:Lestaurtinib_02566_R2,Plate:MR014) of the same substance?
Its potency estimated from few doses is 90.7 nM.

What about the potency estimated from few doses (compound concentrations:100 nM and 1000 nM (sheet 'Lestaurtinib' of Supplementary Table 1),run:Lestaurtinib_02566_R3,Plate:MR014) of the same substance?
The potency estimated from few doses was 77.7 nM.

What about the potency estimated from few doses (compound concentrations:100 nM and 1000 nM (sheet 'Lestaurtinib' of Supplementary Table 1),run:Lestaurtinib_02577_R2,Plate:MR016) of the same substance?
Its potency estimated from few doses is 225 nM.

What about the potency estimated from few doses (compound concentrations:100 nM and 1000 nM (sheet 'Lestaurtinib' of Supplementary Table 1),run:Lestaurtinib_02577_R3,Plate:MR016) of the same substance?
The potency estimated from few doses was 160 nM.

What about the potency estimated from few doses (compound concentrations:100 nM and 1000 nM (sheet 'Lestaurtinib' of Supplementary Table 1),run:Lestaurtinib_02584_R1,Plate:MR017) of the same substance?
Its potency estimated from few doses is 396 nM.

And the potency estimated from few doses (compound concentrations:100 nM and 1000 nM (sheet 'Lestaurtinib' of Supplementary Table 1),run:Lestaurtinib_02584_R2,Plate:MR017)?
The potency estimated from few doses was 124 nM.

What about the potency estimated from few doses (compound concentrations:100 nM and 1000 nM (sheet 'Lestaurtinib' of Supplementary Table 1),run:Lestaurtinib_02584_R3,Plate:MR017) of the same substance?
Its potency estimated from few doses is 434 nM.

And the potency estimated from few doses (compound concentrations:100 nM and 1000 nM (sheet 'Lestaurtinib' of Supplementary Table 1),run:Lestaurtinib_02601_R1,Plate:MR018)?
The potency estimated from few doses was 286 nM.

And the potency estimated from few doses (compound concentrations:100 nM and 1000 nM (sheet 'Lestaurtinib' of Supplementary Table 1),run:Lestaurtinib_02601_R2,Plate:MR018)?
The potency estimated from few doses was 202 nM.

What about the potency estimated from few doses (compound concentrations:100 nM and 1000 nM (sheet 'Lestaurtinib' of Supplementary Table 1),run:Lestaurtinib_02601_R3,Plate:MR018) of the same substance?
The potency estimated from few doses was 86 nM.

What about the potency estimated from few doses (compound concentrations:100 nM and 1000 nM (sheet 'Lestaurtinib' of Supplementary Table 1),run:Lestaurtinib_02606_R3,Plate:MR019) of the same substance?
The potency estimated from few doses was 231 nM.

What about the potency estimated from few doses (compound concentrations:100 nM and 1000 nM (sheet 'Lestaurtinib' of Supplementary Table 1),run:Lestaurtinib_02624_R1,Plate:MR020) of the same substance?
The potency estimated from few doses was 358 nM.

What about the potency estimated from few doses (compound concentrations:100 nM and 1000 nM (sheet 'Lestaurtinib' of Supplementary Table 1),run:Lestaurtinib_02624_R2,Plate:MR020) of the same substance?
The potency estimated from few doses was 135 nM.

What about the potency estimated from few doses (compound concentrations:100 nM and 1000 nM (sheet 'Lestaurtinib' of Supplementary Table 1),run:Lestaurtinib_02624_R3,Plate:MR020) of the same substance?
The potency estimated from few doses was 359 nM.

And the potency estimated from few doses (compound concentrations:100 nM and 1000 nM (sheet 'Lestaurtinib' of Supplementary Table 1),run:Lestaurtinib_02724_R2,Plate:MR021)?
Its potency estimated from few doses is 319 nM.

What about the potency estimated from few doses (compound concentrations:100 nM and 1000 nM (sheet 'Lestaurtinib' of Supplementary Table 1),run:Lestaurtinib_02741_R2,Plate:MR023) of the same substance?
The potency estimated from few doses was 701 nM.

What about the potency estimated from few doses (compound concentrations:100 nM and 1000 nM (sheet 'Lestaurtinib' of Supplementary Table 1),run:Lestaurtinib_02748_R1,Plate:MR024) of the same substance?
The potency estimated from few doses was 330 nM.

And the potency estimated from few doses (compound concentrations:100 nM and 1000 nM (sheet 'Lestaurtinib' of Supplementary Table 1),run:Lestaurtinib_02748_R2,Plate:MR024)?
Its potency estimated from few doses is 521 nM.

And the potency estimated from few doses (compound concentrations:100 nM and 1000 nM (sheet 'Lestaurtinib' of Supplementary Table 1),run:Lestaurtinib_02748_R3,Plate:MR024)?
Its potency estimated from few doses is 161 nM.
